Where “and” joins values, the source holds several entries; their conditions need not be identical. Equal values may be shown once. Results filed as inconclusive are left out. Entries that show only a call come without a potency. Where a structure was tested more than once in an assay, its records may differ in their call. Calls of active or inactive are those of the source. Unless noted, calls follow the shape of the dose curve; as a rule, active = well fitted curve in the direction sought with a large enough effect in the repeat runs; inconclusive = weak or mixed curves; inactive = no such curve, though single readings can be large; an effect the other way counts as inactive or inconclusive.
What was measured:
[1] = qHTS assay to identify small molecule agonists of the RXR signaling pathway - cell viability counter screen (AID 1159529); also: nearly all actives have a fitted effect of over 50% in size; also: potency is read from the fitted curve at half-maximal effect
In short: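 RXR-alpha-UAS-bla HEK 293T cells in medium with 2% charcoal-stripped FBS were preincubated 5 hr, then exposed to compounds for 16 hr at 37 C. Viability was read as CellTiter-Glo luminescence after 30 min at room temperature.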

[2] = qHTS assay to identify small molecule antagonists of the retinoic acid receptor (RAR) signaling pathway (AID 1159552; also: nearly all actives have a fitted effect of over 50% in size; also: potency is read from the fitted curve at half-maximal effect)
In short: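 RARE-luc C3RL4 cells; cpds + 1 uM (final) retinol, 6 hr, 37 C/5% CO2; luciferase reagent, 30 min RT, luminescence readout. Inhibitors of retinol-driven signal scored.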

[3] = qHTS assay to identify small molecule agonists of the retinoic acid receptor (RAR) signaling pathway (AID 1159553); settings: C3RL4 RARE luciferase reporter, agonist, 6 h; activation: at 73.3 µM (top of the series) unless noted
In short: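 Cell line C3RL4, RARE luciferase reporter. Treatment: compounds in DMSO, 6 hr, 37 C, 5% CO2, after overnight plating. Detection: luminescence, 30 min RT after reagent.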

[4] = qHTS assay to identify small molecule antagonists of the estrogen related receptor (ERR) signaling pathway from Tox21 library - cell viability counter screen (AID 1224834); also: nearly all actives have a fitted effect of over 30% in size; also: potency is read from the fitted curve at half-maximal effect
In short: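 Viability readout (CellTiter-Fluor fluorescence, 30 min at 37 C) multiplexed with the ERR assay; cells treated 17.5 h at 37 C with compounds delivered in DMSO.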

[5] = target: Luciferin 4-monooxygenase (Photinus pyralis) (UniProt P08659); experiment: qHTS assay to identify small molecule inhibitors of firefly luciferase (AID 1224835); also: nearly all actives have a fitted effect of over 25% in size; also: potency is read from the fitted curve at half-maximal effect
Luciferin 4-monooxygenase (Photinus pyralis), sequence (P08659 whole entry, looked up): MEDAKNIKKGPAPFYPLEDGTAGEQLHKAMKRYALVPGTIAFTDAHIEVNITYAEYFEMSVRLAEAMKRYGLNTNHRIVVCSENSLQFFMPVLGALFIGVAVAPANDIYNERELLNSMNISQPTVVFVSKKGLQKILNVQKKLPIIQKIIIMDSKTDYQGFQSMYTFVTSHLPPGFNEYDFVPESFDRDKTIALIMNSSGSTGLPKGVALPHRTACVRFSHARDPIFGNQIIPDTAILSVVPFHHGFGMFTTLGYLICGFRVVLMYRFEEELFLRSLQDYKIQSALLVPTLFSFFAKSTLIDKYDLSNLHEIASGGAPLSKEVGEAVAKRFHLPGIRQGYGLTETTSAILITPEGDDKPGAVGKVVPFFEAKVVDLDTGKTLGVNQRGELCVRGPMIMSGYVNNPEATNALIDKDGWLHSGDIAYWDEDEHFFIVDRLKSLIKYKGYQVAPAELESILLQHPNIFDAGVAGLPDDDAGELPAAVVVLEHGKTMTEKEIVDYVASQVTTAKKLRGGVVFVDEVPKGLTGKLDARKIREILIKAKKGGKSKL
In short: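 Inhibition of purified Photinus luciferase is measured by luminescence. Substrate levels (D-luciferin, ATP) sit at their KM values. Each compound is tested in a concentration series.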

[6] = qHTS assay to identify small molecule agonists of the constitutive androstane receptor (CAR) signaling pathway - cell viability counter screen (AID 1224836); also: nearly all actives have a fitted effect of over 45% in size; also: potency is read from the fitted curve at half-maximal effect
In short: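 HepG2 cells stably carrying hCAR and a CYP2B6-2.2kb reporter were plated 4 h, then given compounds at 15 concentrations plus PK11195 (final 0.75 uM). After 23 h at 37 C, viability was read by CellTiter-Fluor fluorescence.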

[7] = qHTS assay to identify small molecule antagonists of the constitutive androstane receptor (CAR) signaling pathway - cell viability counter screen (AID 1224837); also: nearly all actives have a fitted effect of over 45% in size; also: potency is read from the fitted curve at half-maximal effect
In short: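 Fluorescence from CellTiter-Fluor served as the viability signal. Human hepatoma HepG2 cells stably bearing hCAR and CYP2B6-2.2kb received compound plus CITCO (50 nM final) for 23 hr.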

[8] = target: Nuclear receptor subfamily 1 group I member 3 (Homo sapiens) (UniProt Q14994); experiment: qHTS assay to identify small molecule antagonists of the constitutive androstane receptor (CAR) signaling pathway (AID 1224838); also: nearly all actives have a fitted effect of over 40% in size; also: potency is read from the fitted curve at half-maximal effect
Nuclear receptor subfamily 1 group I member 3 (Homo sapiens), sequence (Q14994 whole entry, looked up): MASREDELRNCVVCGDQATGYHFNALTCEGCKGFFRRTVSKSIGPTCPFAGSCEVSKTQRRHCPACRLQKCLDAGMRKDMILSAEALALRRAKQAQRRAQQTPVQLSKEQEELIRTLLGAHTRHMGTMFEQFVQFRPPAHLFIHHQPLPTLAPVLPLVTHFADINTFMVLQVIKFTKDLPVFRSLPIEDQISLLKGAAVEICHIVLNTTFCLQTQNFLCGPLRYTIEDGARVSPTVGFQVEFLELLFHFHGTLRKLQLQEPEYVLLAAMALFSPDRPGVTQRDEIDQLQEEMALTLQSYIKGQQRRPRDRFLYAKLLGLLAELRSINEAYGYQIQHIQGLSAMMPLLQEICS
In short: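 Quantitative HTS in double-stable HepG2-CYP2B6-hCAR cells. After 4 h plating, cells get compound (15 concentrations) and CITCO at 50 nM final, incubate 24 h at 37 C, then ONE-Glo luminescence is read.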

[9] = target: Nuclear receptor subfamily 1 group I member 3 (Homo sapiens) (UniProt Q14994); experiment: qHTS assay to identify small molecule agonists of the constitutive androstane receptor (CAR) signaling pathway (AID 1224839);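 also: HepG2 cells stably carrying human CAR and a CYP2B6 luciferase reporter; nearly all actives have a fitted effect of over 15% in size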
In short: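 HepG2 cells stably expressing hCAR and a CYP2B6-2.2kb luciferase reporter were treated with compounds at 15 concentrations plus 0.75 uM PK11195 (final) for 24 h at 37 C; luminescence was read after ONE-Glo addition.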

[10] = qHTS assay to identify small molecule agonists of the estrogen related receptor signaling pathway with the pleiotropic PPARgamma coactivator (PGC) from Tox21 10K library (AID 1224842); also: nearly all actives have a fitted effect of over 15% in size; also: potency is read from the fitted curve at half-maximal effect
In short: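 Luminescence from One-Glo (30 min, room temperature) measured after PGC/ERR cells had 18 h at 37 C with pinned compound (23 nL in DMSO). Cells had been seeded at 2,000 per well and pre-incubated 6 h.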

[11] = target: Thyrotropin receptor (Homo sapiens) (UniProt P16473); experiment: qHTS assay to identify small molecule agonists of the thyroid stimulating hormone receptor (TSHR) signaling pathway (AID 1224843; calls by dose curve; also: nearly all actives have a fitted effect of over 45% in size; also: potency is read from the fitted curve at half-maximal effect)
Thyrotropin receptor (Homo sapiens), sequence (P16473 whole entry, looked up): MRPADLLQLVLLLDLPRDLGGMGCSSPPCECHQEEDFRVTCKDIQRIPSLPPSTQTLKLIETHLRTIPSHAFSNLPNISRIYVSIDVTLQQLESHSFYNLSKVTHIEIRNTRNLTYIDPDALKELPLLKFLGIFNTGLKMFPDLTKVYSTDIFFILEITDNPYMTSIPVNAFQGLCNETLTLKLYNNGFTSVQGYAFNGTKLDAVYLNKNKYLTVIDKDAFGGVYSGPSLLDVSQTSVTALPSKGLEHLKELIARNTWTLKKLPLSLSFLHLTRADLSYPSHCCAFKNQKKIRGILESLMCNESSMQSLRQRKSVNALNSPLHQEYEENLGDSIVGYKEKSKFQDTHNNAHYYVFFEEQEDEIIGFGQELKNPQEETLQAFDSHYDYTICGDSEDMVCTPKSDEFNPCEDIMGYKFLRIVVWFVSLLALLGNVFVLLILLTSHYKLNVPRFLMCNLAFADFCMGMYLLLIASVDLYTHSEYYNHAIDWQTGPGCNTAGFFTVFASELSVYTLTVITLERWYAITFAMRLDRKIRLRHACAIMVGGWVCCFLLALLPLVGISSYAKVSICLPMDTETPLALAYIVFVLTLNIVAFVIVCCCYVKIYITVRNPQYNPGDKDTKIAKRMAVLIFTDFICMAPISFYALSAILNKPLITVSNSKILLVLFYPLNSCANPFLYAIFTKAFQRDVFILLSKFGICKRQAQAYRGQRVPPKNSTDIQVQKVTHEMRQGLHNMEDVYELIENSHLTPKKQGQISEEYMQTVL
In short: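 HEK293 cells stably bearing the thyrotropin receptor were plated at 800 cells/well and challenged with compound (30 min, RT). Accumulated cAMP was quantified via cAMP-d2 competing for cryptate-tagged antibody.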

[12] = qHTS assay to identify small molecule agonists of the hypoxia (HIF-1) signaling pathway - cell viability counter screen (AID 1224844; calls by dose curve; also: nearly all actives have a fitted effect of over 50% in size; also: potency is read from the fitted curve at half-maximal effect)
In short: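 Luminescent ATP content (CellTiter-Glo, 30 min, room temperature) served as the viability measure in HRE-bla ME-180 cells exposed to compounds for 17 hrs in low-serum medium (0.5% dialyzed FBS).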

[13] = qHTS assay to identify small molecule antagonists of the estrogen related receptor signaling pathway with the pleiotropic PPARgamma coactivator (PGC) from Tox21 10K library - cell viability counter screen (AID 1224840; active = well fitted cell-killing curve with a large enough effect in the repeat runs, not every such curve was filed as active; also: nearly all actives have a fitted effect of over 40% in size; also: potency is read from the fitted curve at half-maximal effect)
In short: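 Compounds in DMSO, alongside positive and negative controls, were pinned onto PGC/ERR cells (2,000 per well). Exposure lasted 17.5 hours at 37 C, followed by a 30-minute CellTiter-Fluor incubation and fluorescence reading.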

[14] = qHTS assay to identify small molecule antagonists of the estrogen related receptor signaling pathway with the pleiotropic PPARgamma coactivator (PGC) from Tox21 10K library (AID 1224841; call rule not given here; also: actives are mostly falling curves and most rising ones were filed inactive; nearly all actives have a fitted effect of over 50% in size; also: potency is read from the fitted curve at half-maximal effect)
In short: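 Compound exposure ran 18 hours at 37 C in PGC/ERR cells (2,000/well) that had first rested 6 hours in a 37 C/5% CO2 incubator. Luciferase activity was then detected with One-Glo after a 30-minute room-temperature step.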

[15] = qHTS assay to identify small molecule antagonists of the retinoid acid receptor (RAR) signaling pathway - cell viability counter screen (AID 1159551); also: nearly all actives have a fitted effect of over 35% in size; also: potency is read from the fitted curve at half-maximal effect
In short: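 Following overnight attachment, C3RL4 reporter cells received DMSO-dissolved compounds and then retinol (1 uM final). Six hours later at 37 C, ATP content was measured by CellTiter-Glo luminescence.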

Compound | Potency [1] | Potency [2] | Potency [3] | Potency [4] | Potency [5] | Potency [6] | Potency [7] | Potency [8] | Potency [9] | Potency [10] | Potency [11] | Potency [12] | Potency [13] | Potency [14] | Potency [15]
COc1ccc2cc1Oc1ccc(cc1)C[C@H]1c3c(cc4c(c3Oc3cc5c(cc3OC)CCN(C)[C@@H]5C2)OCO4)CCN1C | 23.9 µM (active) | 4.22 µM (active) | inactive | 23.7 µM (active) | inactive | 26.6 µM (active) | 23.7 µM (active) | 23.7 µM (active) | inactive | inactive | inactive | inactive |  |  | 
C=CC(=O)Nc1cc2c(Nc3ccc(F)c(Cl)c3)ncnc2cc1OCCCN1CCOCC1 | 4.77 µM (active) | 7.5 µM (active) |  | 23.7 µM (active) | inactive | 13.3 µM (active) | 13.3 µM (active) |  | inactive | 3.76 µM (active) | inactive | 23.9 µM (active) | 13.3 µM (active) | inactive | 
Cl[Si](Cl)(c1ccccc1)c1ccccc1 | inactive |  |  | inactive | inactive | inactive | inactive |  |  |  | inactive | inactive | inactive |  | inactive
O=C1C(c2[nH]c3ccc(S(=O)(=O)O)cc3c2O)=Nc2ccc(S(=O)(=O)O)cc21 | inactive | inactive |  | inactive | 31.7 µM (active) | inactive | inactive |  |  | inactive |  | inactive | inactive |  | 
c1ccsc1 | inactive |  |  | inactive | inactive | inactive | inactive |  | inactive |  | inactive |  | inactive |  | inactive
CCCCCCCCCCCCCC[N+](C)(C)Cc1ccccc1 | 7.03 µM (active) and 5.35 µM (active) and 2.51 mM (active) |  |  | 62.1 µM (active) and 23.7 µM (active) and 22.4 mM (active) | inactive |  |  |  | inactive | inactive | 43.9 µM (active) | inactive and 17.8 mM (active) |  | 31.1 µM (active) and 11.9 µM (active) and 15.8 mM (active) | 69.6 µM (active) and 29.8 µM (active) and inactive
CCC(C)[O-].CCC(C)[O-].CCOC(=O)/C=C(/C)[O-].[Al+3] | inactive | inactive | inactive |  |  | inactive | inactive |  |  |  | inactive |  |  |  | 
O=C1c2ccccc2C(=O)N1SC1CCCCC1 | 48.9 µM (active) and 49 µM (active) |  |  | 68.6 µM (active) | 25.2 µM (active) and 17.8 µM (active) | inactive |  | 68.5 µM (active) | inactive |  | inactive | 54.9 µM (active) |  |  | inactive
CC1(C)[C@@H](O)CC[C@]2(C)[C@H]3C(=O)C=C4[C@@H]5C[C@@](C)(C(=O)O)CC[C@]5(C)CC[C@@]4(C)[C@]3(C)CC[C@@H]12 | inactive |  |  |  | inactive | inactive | inactive | inactive | inactive | inactive | inactive |  | inactive | inactive | inactive
c1ccc(C(O[C@@H]2CCCN(CCc3ccc4c(c3)OCO4)C2)c2ccccc2)cc1 | inactive |  |  |  | inactive | inactive | inactive |  |  |  |  | inactive |  |  | inactive
COC(=O)C1=C(C)NC(C)=C(C(=O)OCCN2CCN(C(c3ccccc3)c3ccccc3)CC2)C1c1cccc([N+](=O)[O-])c1 (stereo unspecified) | inactive |  |  | 11.9 µM (active) | inactive |  |  | inactive | inactive | inactive | inactive |  |  | 9.44 µM (active) | inactive
